The values that follow come from PMC7862700, “An all-to-all approach to the identification of sequence-specific readers for epigenetic DNA modifications on cytosine”.

What all share (test): DAPPL (digital affinity profiling via proximity ligation, sequencing); 10 mM Tris-HCl pH 7.5, 50 mM NaCl, 1 mM DTT, 4% glycerol, room temperature, 30 min; GST-TFs on glutathione beads, 16-mer random dsDNA library, 0.1% formaldehyde crosslink after washing; high values mean tight binding
One experiment concerns the target T1, FEV (Homo sapiens, UniProt Q99581 1-238).
T1 sequence: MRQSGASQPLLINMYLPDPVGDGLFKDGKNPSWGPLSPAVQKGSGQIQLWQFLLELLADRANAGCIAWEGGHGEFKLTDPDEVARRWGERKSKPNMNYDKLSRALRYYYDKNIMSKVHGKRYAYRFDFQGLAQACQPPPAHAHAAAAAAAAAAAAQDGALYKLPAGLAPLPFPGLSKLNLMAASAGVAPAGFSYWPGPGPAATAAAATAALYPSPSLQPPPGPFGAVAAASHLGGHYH
The note with it: protein: recombinant; tags: N-terminal GST; dsDNA, one strand shown. The essentials: (§1)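 Human transcription factors carrying a GST fusion were produced in yeast, bound to glutathione beads, tagged with DNA barcodes and pooled together with a tag-only sample. Each pool was held with 200 nmole of a random double-stranded 16-mer DNA library in Tris/NaCl/DTT/glycerol buffer for 30 min at room temperature, then washed, crosslinked in 0.1% formaldehyde, proximity-ligated with BsaI/T4 ligase (1 h, 37 °C), PCR-amplified and sequenced on an Illumina NextSeq500. Binding signal is the read frequency of each hexamer for a given factor divided by its frequency in the tag-only sample.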

A further experiment concerns the target ETV5 (Homo sapiens, UniProt P41161 1-510). The note with it: protein: recombinant; tags: N-terminal GST; dsDNA, one strand shown. The essentials: as §1
For a further experiment, the target named is HSF1 (Homo sapiens, UniProt Q00613 1-529). The note with it: protein: recombinant; tags: N-terminal GST; chain copies: 3; dsDNA, one strand shown. The essentials:
as §1

The target in the next experiment is T2, SPIC (Homo sapiens, UniProt Q8N5J4 1-248).
T2 sequence: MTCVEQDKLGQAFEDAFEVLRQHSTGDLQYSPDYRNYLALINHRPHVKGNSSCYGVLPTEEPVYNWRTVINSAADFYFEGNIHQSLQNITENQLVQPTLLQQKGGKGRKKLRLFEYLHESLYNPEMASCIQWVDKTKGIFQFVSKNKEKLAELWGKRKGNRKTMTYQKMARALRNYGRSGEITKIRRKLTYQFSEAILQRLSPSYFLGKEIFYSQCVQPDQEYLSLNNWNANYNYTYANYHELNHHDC
The settings on record: protein: recombinant; tags: N-terminal GST; dsDNA, one strand shown. The essentials:
as §1

The target in a further experiment is ELF4 (Homo sapiens, UniProt Q99607 1-663). The settings on record: protein: recombinant; tags: N-terminal GST; dsDNA, one strand shown. The essentials:
as §1

Another experiment has as its target T3, ELK4 (Homo sapiens, UniProt P28324-2 1-405).
T3 sequence: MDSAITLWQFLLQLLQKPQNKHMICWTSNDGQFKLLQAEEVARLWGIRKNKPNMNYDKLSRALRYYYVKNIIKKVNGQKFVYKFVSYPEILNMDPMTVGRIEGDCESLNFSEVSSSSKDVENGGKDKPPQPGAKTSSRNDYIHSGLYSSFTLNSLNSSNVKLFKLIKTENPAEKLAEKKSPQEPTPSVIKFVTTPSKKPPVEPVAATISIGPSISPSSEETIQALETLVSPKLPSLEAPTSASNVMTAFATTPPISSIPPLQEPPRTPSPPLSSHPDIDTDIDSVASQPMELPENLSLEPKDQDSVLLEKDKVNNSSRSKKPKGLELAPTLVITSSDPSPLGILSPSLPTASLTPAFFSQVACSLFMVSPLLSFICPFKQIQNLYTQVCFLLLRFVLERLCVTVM
The settings on record: protein: recombinant; tags: N-terminal GST; dsDNA, one strand shown. The essentials:
as §1

The target in another experiment is T4, ETV2 (Homo sapiens, UniProt O00321 1-342).
T4 sequence: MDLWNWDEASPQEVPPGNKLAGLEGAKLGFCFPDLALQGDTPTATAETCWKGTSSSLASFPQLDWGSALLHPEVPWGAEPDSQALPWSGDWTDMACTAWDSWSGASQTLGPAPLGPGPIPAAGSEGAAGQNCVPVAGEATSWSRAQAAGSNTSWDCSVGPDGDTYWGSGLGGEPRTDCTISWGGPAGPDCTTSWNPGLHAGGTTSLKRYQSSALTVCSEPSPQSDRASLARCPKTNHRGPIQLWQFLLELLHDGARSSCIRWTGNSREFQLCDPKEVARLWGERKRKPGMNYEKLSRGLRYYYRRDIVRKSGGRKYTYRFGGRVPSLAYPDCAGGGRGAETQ
The settings on record: protein: recombinant; tags: N-terminal GST; dsDNA, one strand shown. The essentials:
as §1

The next experiment has as its target T5, ELF3 (Homo sapiens, UniProt P78545 1-371).
T5 sequence: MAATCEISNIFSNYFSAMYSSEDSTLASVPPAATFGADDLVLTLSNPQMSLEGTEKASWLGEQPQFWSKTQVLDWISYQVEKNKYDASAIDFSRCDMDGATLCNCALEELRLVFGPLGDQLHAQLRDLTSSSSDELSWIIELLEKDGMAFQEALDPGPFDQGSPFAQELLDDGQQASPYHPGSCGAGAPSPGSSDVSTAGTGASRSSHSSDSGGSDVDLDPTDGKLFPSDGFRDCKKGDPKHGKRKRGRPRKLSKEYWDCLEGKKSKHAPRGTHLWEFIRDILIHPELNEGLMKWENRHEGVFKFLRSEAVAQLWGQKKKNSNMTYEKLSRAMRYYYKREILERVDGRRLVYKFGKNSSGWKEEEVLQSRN
The settings on record: protein: recombinant; tags: N-terminal GST; dsDNA, one strand shown. The essentials: as §1

For a further experiment, the target named is CRX (Homo sapiens, UniProt O43186 1-299). The settings on record: protein: recombinant; tags: N-terminal GST; dsDNA, one strand shown. The essentials: as §1
Another experiment has as its target ETV1 (Homo sapiens, UniProt P50549 1-477). The settings on record: protein: recombinant; tags: N-terminal GST; dsDNA, one strand shown. The essentials:
as §1

The target in a further experiment is T6, ERF (Homo sapiens, UniProt P50548 1-548).
T6 sequence: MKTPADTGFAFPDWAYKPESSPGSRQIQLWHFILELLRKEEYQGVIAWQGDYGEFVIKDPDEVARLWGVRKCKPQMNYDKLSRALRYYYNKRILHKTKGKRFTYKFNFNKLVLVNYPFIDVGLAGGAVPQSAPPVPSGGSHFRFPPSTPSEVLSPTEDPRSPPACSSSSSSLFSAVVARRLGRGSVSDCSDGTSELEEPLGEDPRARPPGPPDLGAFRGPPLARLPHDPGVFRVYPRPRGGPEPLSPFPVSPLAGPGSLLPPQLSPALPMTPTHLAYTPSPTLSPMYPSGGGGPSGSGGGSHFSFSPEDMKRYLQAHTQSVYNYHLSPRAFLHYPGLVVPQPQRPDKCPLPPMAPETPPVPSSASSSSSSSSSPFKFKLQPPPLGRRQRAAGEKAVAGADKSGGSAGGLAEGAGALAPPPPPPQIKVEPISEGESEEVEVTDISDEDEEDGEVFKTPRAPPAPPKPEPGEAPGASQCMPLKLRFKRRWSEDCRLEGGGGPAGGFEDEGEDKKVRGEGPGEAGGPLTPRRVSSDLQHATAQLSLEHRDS
The note with it: protein: recombinant; tags: N-terminal GST; dsDNA, one strand shown. The essentials:
as §1

The target in another experiment is T7, ETV3L (Homo sapiens, UniProt Q6ZN32 1-361).
T7 sequence: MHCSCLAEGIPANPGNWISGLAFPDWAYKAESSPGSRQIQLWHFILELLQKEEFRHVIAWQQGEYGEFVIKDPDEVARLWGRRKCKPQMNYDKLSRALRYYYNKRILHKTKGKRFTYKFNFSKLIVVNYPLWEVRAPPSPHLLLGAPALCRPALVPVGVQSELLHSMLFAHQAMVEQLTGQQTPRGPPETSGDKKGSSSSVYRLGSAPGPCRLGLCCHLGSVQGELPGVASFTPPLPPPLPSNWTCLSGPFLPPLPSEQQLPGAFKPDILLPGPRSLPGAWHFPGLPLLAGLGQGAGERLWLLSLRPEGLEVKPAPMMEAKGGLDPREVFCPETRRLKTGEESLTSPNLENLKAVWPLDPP
The settings on record: protein: recombinant; tags: N-terminal GST; dsDNA, one strand shown. The essentials: as §1

In a further experiment the target is T8, ETS2 (Homo sapiens, UniProt P15036 1-469).
T8 sequence: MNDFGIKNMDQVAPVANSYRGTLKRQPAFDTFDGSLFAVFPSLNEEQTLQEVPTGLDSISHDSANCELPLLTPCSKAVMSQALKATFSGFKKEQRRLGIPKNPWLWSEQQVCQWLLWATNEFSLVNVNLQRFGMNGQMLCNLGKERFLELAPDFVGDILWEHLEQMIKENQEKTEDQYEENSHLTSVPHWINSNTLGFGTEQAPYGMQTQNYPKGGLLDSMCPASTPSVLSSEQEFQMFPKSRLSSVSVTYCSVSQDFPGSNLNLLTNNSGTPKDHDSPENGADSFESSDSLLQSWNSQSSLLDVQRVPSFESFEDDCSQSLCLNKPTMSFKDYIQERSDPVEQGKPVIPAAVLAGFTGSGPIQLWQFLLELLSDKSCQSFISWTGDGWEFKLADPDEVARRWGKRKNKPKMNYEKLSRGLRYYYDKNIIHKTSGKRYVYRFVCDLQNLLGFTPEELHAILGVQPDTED
The note with it: protein: recombinant; tags: N-terminal GST; dsDNA, one strand shown. The essentials: as §1

Another experiment concerns the target T9, SPDEF (Homo sapiens, UniProt O95238 1-335).
T9 sequence: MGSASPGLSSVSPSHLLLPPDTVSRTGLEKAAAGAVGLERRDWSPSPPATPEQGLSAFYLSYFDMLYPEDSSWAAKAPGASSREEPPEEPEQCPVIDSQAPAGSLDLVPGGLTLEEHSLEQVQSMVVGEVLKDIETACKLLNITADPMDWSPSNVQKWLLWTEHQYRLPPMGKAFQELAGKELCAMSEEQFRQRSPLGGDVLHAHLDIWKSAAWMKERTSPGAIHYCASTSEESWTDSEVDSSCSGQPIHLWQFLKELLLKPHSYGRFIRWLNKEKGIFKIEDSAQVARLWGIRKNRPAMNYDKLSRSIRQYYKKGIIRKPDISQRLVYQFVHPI
The note with it: protein: recombinant; tags: N-terminal GST; dsDNA, one strand shown. The essentials:
as §1

For another experiment, the target named is T10, ETV7 (Homo sapiens, UniProt Q9Y603 1-341).
T10 sequence: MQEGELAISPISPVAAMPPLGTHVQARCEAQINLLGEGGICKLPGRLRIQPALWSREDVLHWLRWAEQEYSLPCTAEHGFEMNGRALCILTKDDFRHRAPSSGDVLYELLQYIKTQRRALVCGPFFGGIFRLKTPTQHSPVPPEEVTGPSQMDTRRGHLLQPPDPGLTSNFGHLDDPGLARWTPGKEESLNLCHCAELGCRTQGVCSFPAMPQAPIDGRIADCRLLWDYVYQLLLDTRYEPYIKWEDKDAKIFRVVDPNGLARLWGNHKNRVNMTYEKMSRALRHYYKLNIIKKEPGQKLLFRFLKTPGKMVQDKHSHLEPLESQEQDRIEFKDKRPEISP
The settings on record: protein: recombinant; tags: N-terminal GST; dsDNA, one strand shown. The essentials:
as §1

In the next experiment the target is T11, ELF5 (Homo sapiens, UniProt Q9UKW6-2 1-255).
T11 sequence: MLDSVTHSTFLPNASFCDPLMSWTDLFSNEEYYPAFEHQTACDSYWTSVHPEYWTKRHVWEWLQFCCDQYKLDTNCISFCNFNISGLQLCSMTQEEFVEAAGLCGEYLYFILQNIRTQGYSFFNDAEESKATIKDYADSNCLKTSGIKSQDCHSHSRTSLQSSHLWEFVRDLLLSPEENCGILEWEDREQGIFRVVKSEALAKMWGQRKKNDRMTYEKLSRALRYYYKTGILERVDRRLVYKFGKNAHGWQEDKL
The note with it: protein: recombinant; tags: N-terminal GST; dsDNA, one strand shown. The essentials: as §1

Another experiment concerns the target T12, ETV3 (Homo sapiens, UniProt P41162-2 1-143).
T12 sequence: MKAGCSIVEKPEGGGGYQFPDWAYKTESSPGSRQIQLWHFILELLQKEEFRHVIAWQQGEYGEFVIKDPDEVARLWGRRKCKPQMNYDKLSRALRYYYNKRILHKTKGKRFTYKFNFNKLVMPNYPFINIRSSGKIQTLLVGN
The settings on record: protein: recombinant; tags: N-terminal GST; dsDNA, one strand shown. The essentials:
as §1

A further experiment deals with ETV6 (Homo sapiens, UniProt P41212 1-452). The settings on record: protein: recombinant; tags: N-terminal GST; dsDNA, one strand shown. The essentials: as §1
Sequence of ETV6 (P41212 whole entry): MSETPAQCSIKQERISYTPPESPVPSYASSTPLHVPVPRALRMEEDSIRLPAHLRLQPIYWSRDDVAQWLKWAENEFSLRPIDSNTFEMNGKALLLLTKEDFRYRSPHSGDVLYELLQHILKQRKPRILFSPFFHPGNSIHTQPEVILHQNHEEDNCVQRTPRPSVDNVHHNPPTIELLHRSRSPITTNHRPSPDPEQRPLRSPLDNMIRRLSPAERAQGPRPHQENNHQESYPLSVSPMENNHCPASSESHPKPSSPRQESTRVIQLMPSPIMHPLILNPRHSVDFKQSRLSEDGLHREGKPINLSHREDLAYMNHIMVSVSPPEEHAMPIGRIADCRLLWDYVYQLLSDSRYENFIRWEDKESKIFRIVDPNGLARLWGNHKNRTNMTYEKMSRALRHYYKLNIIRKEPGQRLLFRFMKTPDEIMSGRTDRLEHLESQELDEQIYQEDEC

Sequence of ELF4 (Q99607 whole entry): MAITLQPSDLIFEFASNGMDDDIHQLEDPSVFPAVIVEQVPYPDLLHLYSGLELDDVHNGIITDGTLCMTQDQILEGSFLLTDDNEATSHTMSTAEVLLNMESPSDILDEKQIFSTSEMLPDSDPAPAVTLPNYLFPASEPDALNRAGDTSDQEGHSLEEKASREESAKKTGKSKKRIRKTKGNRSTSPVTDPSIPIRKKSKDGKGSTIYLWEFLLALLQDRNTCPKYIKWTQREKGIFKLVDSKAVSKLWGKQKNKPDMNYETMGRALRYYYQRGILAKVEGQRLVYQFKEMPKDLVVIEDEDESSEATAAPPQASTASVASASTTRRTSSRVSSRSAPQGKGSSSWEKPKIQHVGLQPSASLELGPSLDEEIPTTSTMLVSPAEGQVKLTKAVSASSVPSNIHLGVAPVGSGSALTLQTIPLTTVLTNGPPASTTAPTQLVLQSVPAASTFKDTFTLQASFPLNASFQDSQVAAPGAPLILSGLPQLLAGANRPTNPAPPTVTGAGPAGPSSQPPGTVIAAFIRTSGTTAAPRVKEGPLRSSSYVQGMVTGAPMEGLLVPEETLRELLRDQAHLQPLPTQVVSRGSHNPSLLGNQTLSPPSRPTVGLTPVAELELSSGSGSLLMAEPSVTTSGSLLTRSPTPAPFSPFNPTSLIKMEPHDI
Sequence of ETV5 (P41161 whole entry): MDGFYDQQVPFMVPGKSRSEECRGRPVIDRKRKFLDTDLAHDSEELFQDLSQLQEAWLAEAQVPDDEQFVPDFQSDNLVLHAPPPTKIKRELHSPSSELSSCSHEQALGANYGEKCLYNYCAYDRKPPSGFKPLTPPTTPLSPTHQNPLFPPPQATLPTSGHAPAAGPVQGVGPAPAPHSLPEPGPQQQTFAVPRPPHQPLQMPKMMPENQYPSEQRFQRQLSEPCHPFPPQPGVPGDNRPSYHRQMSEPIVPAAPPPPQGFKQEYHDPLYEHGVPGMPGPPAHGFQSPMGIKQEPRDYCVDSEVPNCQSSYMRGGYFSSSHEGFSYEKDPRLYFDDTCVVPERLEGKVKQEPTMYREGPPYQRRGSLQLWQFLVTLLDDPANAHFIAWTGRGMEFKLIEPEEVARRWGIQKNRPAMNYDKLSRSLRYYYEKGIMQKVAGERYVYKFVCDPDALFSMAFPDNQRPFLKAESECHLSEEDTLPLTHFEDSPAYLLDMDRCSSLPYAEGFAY
Sequence of ETV1 (P50549 whole entry): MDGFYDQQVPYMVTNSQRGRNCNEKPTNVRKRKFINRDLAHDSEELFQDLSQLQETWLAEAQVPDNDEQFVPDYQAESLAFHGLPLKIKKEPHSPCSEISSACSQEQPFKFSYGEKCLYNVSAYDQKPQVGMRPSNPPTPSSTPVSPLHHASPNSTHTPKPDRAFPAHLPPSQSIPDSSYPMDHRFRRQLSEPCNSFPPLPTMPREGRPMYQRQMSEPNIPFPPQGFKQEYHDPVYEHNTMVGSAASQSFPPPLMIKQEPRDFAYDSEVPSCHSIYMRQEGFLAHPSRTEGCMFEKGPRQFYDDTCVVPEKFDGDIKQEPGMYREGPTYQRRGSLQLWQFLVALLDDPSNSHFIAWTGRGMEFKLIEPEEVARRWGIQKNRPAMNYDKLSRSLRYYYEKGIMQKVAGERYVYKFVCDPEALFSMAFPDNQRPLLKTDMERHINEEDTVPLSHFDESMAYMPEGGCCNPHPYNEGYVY
Sequence of HSF1 (Q00613 whole entry): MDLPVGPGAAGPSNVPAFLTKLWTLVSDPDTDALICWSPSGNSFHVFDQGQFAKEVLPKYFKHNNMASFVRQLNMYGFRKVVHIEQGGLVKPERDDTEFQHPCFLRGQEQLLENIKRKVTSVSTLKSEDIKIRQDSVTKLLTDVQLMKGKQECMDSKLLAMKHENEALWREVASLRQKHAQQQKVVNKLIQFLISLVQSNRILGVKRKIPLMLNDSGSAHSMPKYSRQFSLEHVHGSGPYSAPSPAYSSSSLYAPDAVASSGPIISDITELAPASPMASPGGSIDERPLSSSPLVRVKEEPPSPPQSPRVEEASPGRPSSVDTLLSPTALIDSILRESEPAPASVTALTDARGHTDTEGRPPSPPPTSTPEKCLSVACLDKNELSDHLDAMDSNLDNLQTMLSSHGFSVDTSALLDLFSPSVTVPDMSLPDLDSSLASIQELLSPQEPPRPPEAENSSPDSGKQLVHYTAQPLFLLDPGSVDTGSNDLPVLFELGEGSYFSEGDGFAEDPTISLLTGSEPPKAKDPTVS
Sequence of CRX (O43186 whole entry): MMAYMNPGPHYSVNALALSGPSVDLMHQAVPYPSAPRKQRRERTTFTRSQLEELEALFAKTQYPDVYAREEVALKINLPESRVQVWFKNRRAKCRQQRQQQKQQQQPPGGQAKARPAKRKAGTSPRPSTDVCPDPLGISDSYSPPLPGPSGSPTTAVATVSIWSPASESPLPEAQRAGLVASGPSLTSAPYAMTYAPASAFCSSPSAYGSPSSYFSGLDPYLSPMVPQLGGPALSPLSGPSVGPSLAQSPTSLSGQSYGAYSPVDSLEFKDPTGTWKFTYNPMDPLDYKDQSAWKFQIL

On to TTCTGC, for which the binding signal with FEV was 1.39 fold enrichment (6-mer frequency, TF over GST control); in the experiment with ETV5, 1.46 fold enrichment (6-mer frequency, TF over GST control); with HSF1, 1.57 fold enrichment (6-mer frequency, TF over GST control); with SPIC, 1.37 fold enrichment (6-mer frequency, TF over GST control); with ELF4, 1.52 fold enrichment (6-mer frequency, TF over GST control); with ELK4, 1.65 fold enrichment (6-mer frequency, TF over GST control). The binding signal in the experiment with ETV2 is 1.26 fold enrichment (6-mer frequency, TF over GST control); with ELF3, 1.54 fold enrichment (6-mer frequency, TF over GST control); in the experiment with CRX, 1.36 fold enrichment (6-mer frequency, TF over GST control); with ETV1, 1.45 fold enrichment (6-mer frequency, TF over GST control); with ERF it was 1.55 fold enrichment (6-mer frequency, TF over GST control); in the experiment with ETV3L it was 1.4 fold enrichment (6-mer frequency, TF over GST control). Also, the binding signal with ETS2 was 1.33 fold enrichment (6-mer frequency, TF over GST control); with SPDEF, 1.38 fold enrichment (6-mer frequency, TF over GST control); with ETV7, 1.43 fold enrichment (6-mer frequency, TF over GST control); in the experiment with ELF5, 1.38 fold enrichment (6-mer frequency, TF over GST control); in the experiment with ETV3, 1.33 fold enrichment (6-mer frequency, TF over GST control); in the experiment with ETV6, 1.47 fold enrichment (6-mer frequency, TF over GST control).
